Hit rate of the full screen: of about 200,000 compounds, about 18,000 (9%) were called active. Rule as the data show it: active = inhibition above about 50%; inactive = the rest. This excerpt belongs to a sample that is enriched for actives.
Assay: Leishmania major promastigote growth inhibition, primary screen (AID 1063);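 also: promastigotes grown with compound for 44 hours at 28 °C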
Settings: Leishmania major promastigotes, resazurin fluorescence viability; at 10 µM; active compounds read high

Row | Compound | inhibition
1 | Cc1nnsc1C(=O)N/N=C/c1cccc(C(F)(F)F)c1 | 12.3% (inactive)
2 | Fc1ccccc1/C=C1\CCCC2=C1Nc1ncnn1C2c1ccccc1F (stereo not drawn) | 98.9% (active)
3 | CCC(C)N(C(=O)COC(=O)C1C(C(=O)OC)=C(C)NC(C)=C1C(=O)OC)C1CCS(=O)(=O)C1 (stereo not drawn) | -3.21% (inactive)
4 | O=C(C(=O)N1CCc2ccccc2C1)c1c[nH]c2ccccc12 | 4.91% (inactive)
5 | O=C(CSc1cccc[n+]1[O-])NCCCc1ccccc1 | 1.17% (inactive)
6 | O=C(/C=C/c1ccc(OCc2c(F)cccc2Cl)cc1)N1CCOCC1 | 35.5% (inactive)
7 | Cn1cc(Cl)c(C(=O)NNC(=S)Nc2cccc(Cl)c2)n1 | -7.35% (inactive)
8 | COc1ccc(C)cc1NC(=O)Nc1ccccc1SC | 10.1% (inactive)
9 | C=CCC(CC=C)(C(N)=O)c1ccccc1 | 2.87% (inactive)
10 | O=C(c1cn(-c2ccccc2)nc1-c1cccnc1)N1CCCCC1 | -1.11% (inactive)
11 | CCCCn1nc(C(=O)OCC(=O)Nc2sccc2C(N)=O)c2ccccc2c1=O | -6.96% (inactive)
12 | Cc1[nH]c2ccccc2c1C(=O)CSCC(=O)O | 13.6% (inactive)
13 | COC(=O)c1sc2[nH]c(=S)n(N)c(=O)c2c1C | -7.2% (inactive)
14 | Clc1ccc(C2=CSC3=Nc4cccc5cccc(c45)N23)cc1 | 99.4% (active)
15 | COc1ccccc1N1CCN(c2ccc([N+](=O)[O-])nc2)CC1 | -10.8% (inactive)
16 | CC(=O)Nc1ccc(S(=O)(=O)N2CCSCC2)cc1 | 0.03% (inactive)
17 | CC(C)(C)C(=O)N(Cc1ccccc1)c1ccccn1 | -4.68% (inactive)
18 | O=C(Nc1ccccc1Cl)c1ccc2nsnc2c1 | -3.57% (inactive)
19 | CCn1nc(C)cc1C(=O)N1CCCC(C(=O)c2cccc(OC)c2)C1 (stereo not drawn) | -7.56% (inactive)
20 | CC(C)OCCCNC(=O)c1cc(Sc2ccc(F)cc2)nc2ccccc12 | 50.2% (active)
21 | CCOC(=O)N1CCN(C(=O)C2CCN(S(C)(=O)=O)CC2)CC1 | -5.19% (inactive)

Row | Compound | inhibition
22 | C/C(=N\OCC(=O)Nc1ccc(Br)cc1)c1cccs1 | -1.5% (inactive)
23 | Cc1cc(C)c(OCCN2CC(C)OC(C)C2)c(Br)c1 (stereo not drawn) | 88.1% (active)
24 | O=C(CCc1n[nH]c(=O)[nH]c1=O)N/N=C/c1ccc(Br)o1 | 0.7% (inactive)
25 | Fc1ccc(N2CCN(Cc3cnc(Oc4ccc(Br)cc4)s3)CC2)cc1 | -8.09% (inactive)
26 | COc1cc(/C=C2/C(=O)ON=C2C)ccc1OCc1ccccc1F | 33.4% (inactive)
27 | O=Cc1cn(Cc2ccccc2)nc1-c1cccnc1 | -1.93% (inactive)
28 | Cc1sc2c(c1C)c(=O)n(-c1ccccc1)c(=O)n2CC(=O)NCC1CCCO1 (stereo not drawn) | -0.67% (inactive)
29 | N#C/C(=C/c1cccc([N+](=O)[O-])c1)c1nnc2n1CCCCC2 | 81.3% (active)
30 | Cc1ccc(SCCC(=O)OCC(=O)Nc2ncc(Cl)cc2Cl)cc1 | -4.94% (inactive)
31 | N#Cc1ncc(C(F)(F)F)cc1Oc1cccnc1 | -5.89% (inactive)
32 | CCOC(=O)c1c(-c2cccc(C)c2)csc1NC(=O)c1c(-c2ccccc2)noc1C | 1.98% (inactive)
33 | CCc1c(SCCC(=O)O)nc2ccccc2c1C | -1.78% (inactive)
34 | COc1ccccc1N(C)S(=O)(=O)c1ccc(C(=O)N2CCC(C(N)=O)CC2)cc1 | 3.34% (inactive)
35 | CCOC(=O)c1cnc2ccc(F)cc2c1Nc1ccc2c(c1)OCCO2 | 85.4% (active)
36 | CCCCCCCCCCOC(=O)C[N+](C)(C)CC1CCCCC1O (stereo not drawn) | -3.34% (inactive)
37 | Cc1cccc(/C=N/NC(=O)CNc2cccc3ccccc23)n1 | 1.6% (inactive)
38 | Cc1ccc(-c2ccc(/C=N/NC(=O)CN3CCOCC3)o2)cc1[N+](=O)[O-] | 96.8% (active)
39 | CC(=O)NC1C(Oc2ccc(C)cc2)OC2COC(c3ccco3)OC2C1O (stereo not drawn) | 54.2% (active)
40 | CN(C)S(=O)(=O)c1cccc(NC(=O)COC(=O)/C=C/c2cccs2)c1 | -4.76% (inactive)
41 | O=C(Nc1cccc(Cl)c1)c1cc([N+](=O)[O-])ccc1N1CCN(CCO)CC1 | 0.91% (inactive)
42 | Cc1ccnc(NS(=O)(=O)c2ccc(NC(=O)c3ccc(S(=O)(=O)N(C)C)cc3)cc2)n1 | -6.03% (inactive)

Row | Compound | inhibition
43 | CCn1cc(C(=O)Nc2cc(C)ccc2C)c(=O)c2ccc(C)nc21 | 1.39% (inactive)
44 | CSc1ccc(CNCCN2CCOCC2)cc1 | 67.6% (active)
45 | CCC(C)(C)NC(=O)/C=C/c1cc(OC)c(OC)c(S(=O)(=O)N2CCc3ccccc32)c1 | -8.31% (inactive)
46 | Cc1cc(C2=NNC(=Nc3ccc(S(=O)(=O)N4CCOCC4)cc3)SC2)c(C)n1CC1CCCO1 (stereo not drawn) | -7.5% (inactive)
47 | CCN(CC(=O)NCc1cccs1)S(=O)(=O)c1ccc(NC(C)=O)cc1 | -3.41% (inactive)
48 | Cc1ccc(S(=O)(=O)C(C#N)c2nc3ccccc3nc2N2CCCC2)cc1C (stereo not drawn) | -2.26% (inactive)
49 | Cc1ccc(C(=O)NC(=S)NCc2cccnc2)cc1 | 2.7% (inactive)
50 | N#C/C(=C\c1ccc(N2CCOCC2)o1)C(=O)N1CCOCC1 | 39.9% (inactive)
51 | O=C(CCc1ccccc1)NCc1cccnc1 | -1.64% (inactive)
52 | CC1COc2ccccc2N1S(=O)(=O)c1ccccc1 (stereo not drawn) | 15.8% (inactive)
53 | O=C(CCN1CCN(C/C=C/c2ccccc2)CC1)Nc1cccc(F)c1 | 90.8% (active)
54 | OCC(O)CN(c1ccccc1)c1ccccc1 (stereo not drawn) | -1.63% (inactive)
55 | Clc1ccccc1-c1cc(COc2ccc3ccccc3c2)no1 | -8.15% (inactive)
56 | C/C(=N\Nc1ncc(Cl)cc1Cl)c1cccs1 | 19% (inactive)
57 | CSc1ccc(S(=O)(=O)NCc2ccc(Cl)cc2)cc1 | -1.27% (inactive)
58 | CS(=O)(=O)Nc1ccc(C2=NN(S(C)(=O)=O)C(c3cccs3)C2)cc1 (stereo not drawn) | 0.6% (inactive)
59 | Cc1oc2c(c1C(=O)N1CCOCC1)C(=O)c1ccccc1C2=O | 99.7% (active)
60 | NS(=O)(=O)c1ccc(NC(=O)COC(=O)C2(c3ccc(F)cc3)CCCC2)cc1 | 70.2% (active)
61 | O=C(c1ccccc1)N1CCN(c2ccc([N+](=O)[O-])c(NCc3ccco3)c2)CC1 | 65.6% (active)
62 | Cc1cc2c(cc1C)[n+](C)cn2CC(O)COCC1CC=CCC1 (stereo not drawn) | -1.67% (inactive)
63 | CCOC(=O)C1(Cc2ccccc2C(F)(F)F)CCN(C(=O)c2cc(C)n(C)n2)CC1 | 5.02% (inactive)
